Laboratory results from publication PMC12136788.
Residue numbers refer to the chain shown, from its start. The full ranking holds about 24,000 sequences; the median of “enrichment r” is about 0.99, and the highest 2% start at about 3.7. The entries come from a sample that favours the highest values as a whole.

T1: UNK ZnF1-3 (human, UniProt Q9C0B0 31-174)
T1 sequence: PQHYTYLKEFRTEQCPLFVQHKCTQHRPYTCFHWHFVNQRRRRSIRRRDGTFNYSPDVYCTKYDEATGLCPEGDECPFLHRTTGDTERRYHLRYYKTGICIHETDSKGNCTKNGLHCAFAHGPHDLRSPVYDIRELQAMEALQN

B1: 48376308_48376428_337_CDS_ENSMUSG00000031558_ENSMUST00000170109|mouse|control|control (ssRNA)
RNA: GGGAGUUCUACAGUCCGACGAUCGGGCACACUGCGCAGUGCCAGCCCAUGACAGUCCACCGUGCUGCCUGAACAGGAGCACUGGGCCGGGCACGCCUGCGGCGCCACCUUGUUCAAGAUCGACAACACUAACCCCAGCGAUAGCAACAGAGGAUUGAGCAUCA
B2: chr7:126859785:126859786:-_ENSMUSG00000030942_ENSMUST00000033236|mus_hu|FALSE|FALSE (ssRNA)
RNA: GGGAGUUCUACAGUCCGACGAUCUAUAUUACACACAAAUGUUAAAAAAAAAAAAAAAAAACAGACAUAAACAAGAAAAUCACAAAAGUACAAAAACUUCACUAAACAAUUCACUUCUAACCUACAUGAUCCACAUUUUUGCAACAACAGAGGAUUGAGCAUCA
B3: chr5:92873050:92873051:-_ENSMUSG00000029426_ENSMUST00000031377|mus_hu|motif|central (ssRNA)
RNA: GGGAGUUCUACAGUCCGACGAUCCAGCACCCAACAACAACAAAAUUACUAUACAAGGGUUUAUUAAAUACUUGCGGGACACAUAAAAGAACAAUUUCAGAGCCCACAUGAUUUUAUAAAGCUUAAUGGCCAGCCAUGUCAGCCCAACAGAGGAUUGAGCAUCA
B4: chr5:92873050:92873051:-_ENSMUSG00000029426_ENSMUST00000031377|mus_hu|FALSE|FALSE (ssRNA)
RNA: B3 RNA with G75U, G76A
B5: chr8:13147844:13147845:+_ENSMUSG00000031446_ENSMUST00000016680|mus_mus|FALSE|FALSE (ssRNA)
RNA: GGGAGUUCUACAGUCCGACGAUCAAUAUUAACAAUUUGUAGACACAAUGAACUUAAAAAUAAGAAGUAGAAAUAGAAAUCUAUUUGGUCUUUCAGAGACCACAUCAUAGAACUCAUAAAUGAAAAUGUACAAAUAUAGAAAUGCAACAGAGGAUUGAGCAUCA
B6: chr4:154931852:154931853:+_ENSMUSG00000029064_ENSMUST00000030940|mus_mus|FALSE|FALSE (ssRNA)
RNA: GGGAGUUCUACAGUCCGACGAUCUUUUAUUGUAGUAUUUCCUUUUAAAAUUGGACCAACCCAAAACAAAAUGAAACCAAAAAAACAAAAACAAAACAAAAUAACAAAAUAAACCAAAAACAAUGGCCCCAGAAAAAAUGCACACAACAGAGGAUUGAGCAUCA
B7: 57609423_57609543_1342_3pUTR_ENSG00000101166_ENST00000355937|human|control|control (ssRNA)
RNA: GGGAGUUCUACAGUCCGACGAUCACUAAGUUACAAAACUUGGGCAAAUCAAUACAGUACUCUUUUAUAAUGAAACCAUACUUUUGUUGGAGUCAUGUUACUUUAGUGAUAAUUUUCACUCCAAAAAUAUUUAAGUACCAAAUCCAACAGAGGAUUGAGCAUCA
B8: chr5:40767622:40767623:-_ENSG00000132356_ENST00000397128|hu_mus|hu_hu_hu_mus_False|38_48 (ssRNA)
RNA: GGGAGUUCUACAGUCCGACGAUCAUCUUUUAUUGCGGCCCUCUUCAUGGGAUCCACCUGCAGCAUAUGUUUCAAAAGGCUGAUUACAGAAGGAUUUAAAUAUUGAGGGGUAUAAAAGAUCCCAUCACAUAUCUUCUUAAAAAGCAACAGAGGAUUGAGCAUCA
B9: chr16:57153313:57153314:+_ENSMUSG00000022752_ENSMUST00000166897|mus_mus|motif|central (ssRNA)
RNA: GGGAGUUCUACAGUCCGACGAUCCAAAAAAAAUUAAAAAGGAUUAAUUGAAUACAAAAGAAGUAUAUUUUACAGCACUUACGGUGUUAAAAACUAACAUACUAUAAAAUACUCACAUAUUAUACAAACAGCUAUAAAAAAACACAACAGAGGAUUGAGCAUCA
B10: chr1:60041781:60041782:+_ENSMUSG00000041040_ENSMUST00000036540|mus_hu|FALSE|FALSE (ssRNA)
RNA: GGGAGUUCUACAGUCCGACGAUCAAGUUUACAAUAGUAAAGUAAAUGCAGUAGUGGCAAAUUUUCUUUUAUUUUCCUUCACAAAAGAAAAUCUUUAUAACCCAGUCCUAGUCUUGGACAUAGUGAAAGCUAUAAAUUCUGACUCAACAGAGGAUUGAGCAUCA
B11: chr14:102516957:102516958:+_ENSG00000197102_ENST00000360184|hu_hu|FALSE|FALSE (ssRNA)
RNA: GGGAGUUCUACAGUCCGACGAUCAGCUCAGACCUUCCAAAUAUUUUAAAAAUGAAUAAAUGUUAAAUACCAACUUUCACUAUUACAGAAAGGGGCAGCUAGAAAAGUUUACUCUGUGCACAAGACUGCGACACCCCGCUCGUACAACAGAGGAUUGAGCAUCA
B12: chr16:57153313:57153314:+_ENSMUSG00000022752_ENSMUST00000166897|mus_mus|FALSE|FALSE (ssRNA)
RNA: B9 RNA with G82U, G83A
B13: chr15:63448706:63448707:-_ENSG00000185088_ENST00000411926|hu_hu|FALSE|FALSE (ssRNA)
RNA: GGGAGUUCUACAGUCCGACGAUCUGAUCUUGUAGCAACCUGGACAUUUUACAUCCAUAAAGUAAGAAUUUGGACUUUGUACUAGGCGUUUCUUUUUAUGUUUUUUCUUUUCCUCUUCCAAGGACGGAUGUAGUAAAUCUCUAGCAACAGAGGAUUGAGCAUCA
B14: chr15:51674161:51674162:-_ENSMUSG00000022312_ENSMUST00000022925|mus_mus|motif|central (ssRNA)
RNA: GGGAGUUCUACAGUCCGACGAUCCUGAACAACCUCAGUGCCUUGUCCUUCUUCUUGAUAAUGUUUGAUUAUCUUUAAUACGGCCAGGCCGUCGAUCUGCACCUGCUUCACGGCCGAAUCUCCGGAGCCGCCUUUGCCUUUGCCCAACAGAGGAUUGAGCAUCA
B15: 109540647_109541272_703_CDS_ENSG00000076248_ENST00000242576|human|control|control (ssRNA)
RNA: GGGAGUUCUACAGUCCGACGAUCACGAACCGUGAGGACAGCGUUGAGAAGGAGAACACCUUGCUUGGCCCACCCAGAUAAAUCUCCAUGGCCAGGAUGAACAAAAUCCUCUAUGUCUGUAGACAACUCUUUAUAAAUGUUCUCCAACAGAGGAUUGAGCAUCA

The binders below were run against T1, UNK ZnF1-3 (assay: nsRBNS (natural sequence RNA bind-n-seq); RBNS binding buffer (assumed for nsRBNS): 25 mM Tris pH 7.5, 150 mM KCl, 3 mM MgCl2, 0.01% Triton X-100, 500 ug/ml BSA, 20 U/ml SUPERase-In, 4 C; UNK is unkempt and MSI1 is Musashi-1; names of the RNAs are library labels; protein concentration not given here; high values mean tight binding).
In the case of B1, the binding signal is reported as 0.634 enrichment R.
Binder B2 has a binding signal of 10.5 enrichment R.
With B3 the binding signal was 4.28 enrichment R.
In the case of B4, the binding signal is reported as 3.35 enrichment R.
For B5, the binding signal was 3.41 enrichment R.
For B6, the binding signal was 3.7 enrichment R.
B7 gave a binding signal of 0.487 enrichment R.
Binder B8 has a binding signal of 1.64 enrichment R.
Work on B9 yielded a binding signal of 3.65 enrichment R.
With B10 the binding signal was 0.593 enrichment R.
Binder B11 has a binding signal of 3.32 enrichment R.
B12 was tested, and the binding signal was 11.1 enrichment R.
In the case of B13, the binding signal is reported as 0.655 enrichment R.
B14 gave a binding signal of 0.51 enrichment R.
B15 gave a binding signal of 1.34 enrichment R.
